Compound activity deposited in PubChem BioAssay by National Center for Advancing Translational Sciences (NCATS).
Vaccinia mCherry: qHTS for Stage-Specific Inhibitors of Vaccinia Orthopoxvirus: mCherry Reporter Primary qHTS. Vaccinia virus mCherry reporter infection, fluorescence. Potency, µM (series often up to 36.5 µM), without a hit: at the highest dose activity change, negative = inhibition, usual class: inhibitors. 310,000 compounds, 0.63% hits; calls by dose curve; tested in A549 cells; also: potency is read from the fitted curve at half-maximal effect; nearly all actives have a fitted effect of over 35% in size
HCMV antiviral: qHTS Assay for inhibitors of the human cytomegalovirus (HCMV). HFF cells, HCMV-luciferase reporter, 72 h; active compounds read low. activity change, negative = inhibition, % at 57.5 µM. 410,000 compounds, 4.5% hits; in the data active = activity change below about -60%; inconclusive = no clear call, values can overlap the other calls; inactive = above about -39%
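Luciferase read-out from HCMV-luciferase-infected HFFs (MOI 1 PFU/cell) 72 h post infection at 37C; compounds added after 16 h cell attachment; activity normalized between buffer-only basal and Salinomycin (10uM) inhibitor controls.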
FMDV inh: High Throughput Screening for Foot and Mouth Disease Virus Antivirals; FMDV antiviral cell-based qHTS; Potency, µM (titrated, usually from 57.9 µM), inactives show at the highest dose activity change, negative = inhibition, actives largely listed as inhibitors; 410,000 compounds, 1.2% hits; calls by dose curve; tested in HEK293T cells; also: read-out not given here; potency is read from the fitted curve at half-maximal effect; nearly all actives have a fitted effect of over 45% in size
HCV inh: qHTS Assay for Inhibitors of Hepatitis C Virus (HCV); Huh7.5.1 HCVcc-Cre infection, luciferase reporter, 44 h; Potency, µM (titrated, usually from 41.8 µM), for the others: at the highest dose activity change, negative = inhibition, actives largely listed as inhibitors; 340,000 compounds, 3.4% hits; also: potency is read from the fitted curve at half-maximal effect
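Cells seeded at 1,000/well and cultured 4 h, then compounds added followed by HCVcc-Cre virus (~0.5 moi). After 44 h further culture, luciferase substrate was added, plates held 15 min at room temperature, and luminescence read for 15 sec.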
Sm TGR inh: qHTS Assay for the Inhibitors of Schistosoma Mansoni Peroxiredoxins; purified TGR, DTNB reduction, TNB absorbance 405 nm; Potency, µM (highest dose often 114 µM), for the others: at the highest dose activity change, negative = inhibition, most hits filed as inhibitors; 360,000 compounds, 3% hits; AID 485364, 2010; also: potency is read from the fitted curve at half-maximal effect; nearly all actives have a fitted effect of over 60% in size
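First, TGR (20 nM dispensed) and NADPH were mixed with compound. Second, a 15 min room-temperature incubation followed. Third, further NADPH and then DTNB were added to start the reaction. Finally, TNB absorbance was monitored kinetically.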
Vaccinia Venus: qHTS for Stage-Specific Inhibitors of Vaccinia Orthopoxvirus: Venus Reporter Primary qHTS; Potency, µM (series often up to 36.5 µM), for the others: at the highest dose activity change, negative = inhibition, usual class: inhibitors; AID 720580, 2013; 330,000 compounds, 0.46% hits; Vaccinia virus Venus reporter expression, fluorescence; calls by dose curve; tested in A549 cells; also: potency is read from the fitted curve at half-maximal effect; nearly all actives have a fitted effect of over 30% in size
Active calls of the source: *; i = inactive; ? = inconclusive; · = not tested or not shown; + = active, no number; ! = not active in a repeat; [ ] = another dose, or the depositor's remark. Sampled rows, rich in hits. Any-hit rate of the full collection: about 9.3%. Unless noted, calls follow the shape of the dose curve; as a rule, active = well fitted curve in the direction sought with a large enough effect; inconclusive = small, poorly fitted or top-dose-only effect, or another doubt; inactive = no such curve, though single readings can be large; an effect the other way counts as inactive or inconclusive. % is scaled to controls: 0 for no effect and ±100 for the full control effect.

SMILES	Vaccinia mCherry	HCMV antiviral	FMDV inh	HCV inh	Sm TGR inh	Vaccinia Venus
COc1ccccc1-c1sc2cc3c(cc2c1-c1ccc(OCCN2CCCCC2)cc1)OCO3	28µM*	-33	?	?	·	11µM*
O=C1C=CC(=O)C(C2=C3C(=O)N(CCc4ccccc4)CC(=O)N3CCC2)=C1	-12%	-99*	?	?	0.28µM*	0%
CC(=O)C1C(=O)c2c(cccc2[N+](=O)[O-])C1=Nc1cccc(Cl)c1 (stereo unspecified)	-10%	77	0%	?	?	-10%
Cc1cc(C)c(NC(=O)CNC(=O)COC(=O)C2=COCCO2)c(C)c1	i	-9	-11%	?	-5%	-8%
CC(C)Nc1ncnc2c1cnn2-c1ccc(Cl)cc1	24%	0	-23%	?	-5%	-8%
CCOc1ccc(NC(=O)Cn2c3ncccc3c(=O)n2-c2ccc(CC)cc2)cc1	-3%[7.34 µM]	-28	-29%	·	-1%	-1%[7.34 µM]
Nc1nc(=S)c2snnc2[nH]1	43%	·	·	·	·	-6%
O=C(NCCSCc1c(F)cccc1Cl)c1ccc(CN2CCOCC2)cc1	-17%	-63*	?	?	-9%	-15%
C#CCn1c(=NC(=O)c2ccco2)sc2cccc(Cl)c21	-13%	0	1%	-3%	1%	-10%
Cc1cccc(-c2ccc3ncnc(N(C)Cc4ccco4)c3c2)c1	·	·	·	·	5%	·
O=[N+]([O-])c1ccc(CN2CCCCCC2)cc1	i	13	-2%	-3%	0%	6%
CCNc1ccccc(C(=O)/C=C/c2ccc3c(c2)OCO3)c1=O	·	-2	?	6%	2.5µM*	0%
COc1ccccc1CCNC(=O)c1cc(COc2cccc(C(F)(F)F)c2)on1	·	+	0%	?	8%	·
COc1ccccc1NS(=O)(=O)c1cc(NC(=O)c2ccc(Cl)nc2)ccc1Cl	-14%	-98*	10µM*	7.1µM*	-12%	?
O=C(Nc1ccccc1N1CCCC1)c1ccc([N+](=O)[O-])o1	·	-71*	0%	?	-33%	·
Cc1cc(Cl)cc2sc(=S)[nH]c12	-29%	4	31%	11%	·	1%
Cc1cccc(NC(=O)c2ccc([N+](=O)[O-])o2)c1C	?	-14	-18%	?	6%	?
COc1ccc(-c2nc(NC(=O)c3[nH]c(C)c(C(C)=O)c3C)sc2C)cc1	-21%	14	?	1µM*	0%	-25%
CCCCOc1ccc(NS(=O)(=O)c2ccc(-n3cnnn3)cc2)cc1	·	-25	-17%	1%	9%	·
COc1cccc(CN2C(=O)CN(C3CCCCC3)C(=O)C2c2ccc(OC(C)C)c(OC)c2)c1 (stereo unspecified)	-2%	-2	0%	·	2%	-13%
CCCn1c(NC(=O)c2ccc(Cl)c(S(=O)(=O)N3CCCC3)c2)nc2ccccc21	11µM*	-63*	?	2.5µM*	-3%	25µM*
COc1ccc(NC(=O)Cc2ccc(Cl)c(Cl)c2)cn1	i	1	3%	-10%	7%	-13%
C=CCc1ccccc1OCC(O)CN1CCN(c2ccccc2OC)CC1 (stereo unspecified)	?	-64*!	?	?	0%	-13%
COc1ccc(NC(=O)c2ccc(-n3cccn3)c([N+](=O)[O-])c2)cc1	i	-13	-26%	-29%	40µM*	-6%
CCOC(=O)c1ccc(NC(=O)C2CCN(C(=O)c3ccc(OC)c(OC)c3)CC2)cc1	·	-17	?	10µM*	1%	?
SMILES	Vaccinia mCherry	HCMV antiviral	FMDV inh	HCV inh	Sm TGR inh	Vaccinia Venus
COC(=O)c1c(-c2ccc(OC)cc2)oc2ccccc12	i	-6	-7%	?	-2%	-12%
CC[C@]12c3[nH]c4ccc(Cl)cc4c3CCN1C(=O)[C@@H](CC(=O)NC/C=C(\C)CCC=C(C)C)C[C@@H]2C(=O)N1CCN(C(=O)C2CC2)CC1	-25%	?	?	22µM*	·	?
COc1ccc(CCNc2nc(-c3ccc(C)cc3)cc(C(F)F)n2)cc1OC	-21%	-25	-11%	·	-3%	-10%
CCOc1cc(NC(=O)c2ccccn2)c(OCC)cc1NC(=O)c1ccccc1	i	-64*	-2%	-4%	1%[57.1 µM]	1%
CC(C)(O)C#Cc1ccc(N2C(c3ccsc3)=Cc3ccc(F)cc3C2c2c[nH]c3ccccc23)cc1 (stereo unspecified)	23%	-63*	-13%	·	·	-1%
COc1ccc(C2=CC(=O)N(Nc3ccccc3)C2=O)cc1	-9%	-9	?	16%	-14%	-9%
O=C(NCc1ccco1)c1ccc2nccnc2c1	·	14	-15%	10%	5%	·
COc1cc(C(C(=O)NCc2ccccc2)N(C(=O)c2snc(C(N)=O)c2N)C2CCCC2)cc(OC)c1OC (stereo unspecified)	i	-36	-13%	-18%	-4%	-10%
Cc1[nH]nc2ncc(C(=O)c3ccccc3O)cc12	·	-82*	-27%	-10%	-2%	·
O=C(CO/N=C1\CCCc2nonc21)Nc1ccccc1Cl	-16%	-31	19%	-5%	0%	-5%
CCc1ccccc1NC(=O)Nc1cccn(Cc2ccccc2F)c1=O	·	-12	?	11µM*	-3%	·
CCN(c1ccccc1)S(=O)(=O)c1cc(NC(=O)COC(=O)C2CC2)ccc1Cl	-1%	79	-22%	-20%	14%	-4%
O=C(Nc1nc2n(n1)C(c1ccc(F)cc1)C=C(c1ccc(Cl)cc1)N2)c1ccco1 (stereo unspecified)	-8%	?	-27%	·	0%	-15%
COc1ccc(C(C)=O)cc1CSc1nnc(Nc2ccc(C)cc2)s1	?	-61*	0%	?	-7%	-26%
Cc1c(Cl)c([N+](=O)[O-])nn1CC(=O)NC12CC3CC(CC(C3)C1)C2	·	-36	?	-5%	-10%	-21%
CCCCNc1c(-c2ccc(SC3CCCCC3)c(OC)c2)nc2ccc(C)cn12	-30%	-71*!	28µM*!	?	·	?
O=c1onc(-c2ccccc2)c2ccccc12	·	-5	3%	22%	·	·
CCC(=O)NCCC(c1ccco1)c1ccccc1OC (stereo unspecified)	·	-6	-12%	-21%	25µM*	-24%
CCN1CCN(Cc2c(O)ccc3c2O/C(=C\c2ccccc2)C3=O)CC1	-12%	21	-1%	-6%	45µM*	-14%
